# In PubChem BioAssay (NCI):
# “And” between values parts separate entries of the source, which are not always exact repeats. Equal values may be shown once. The panel holds about 83,000 compounds, 20% with a hit somewhere; the sample as a whole holds those more often.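 The endpoint reported here, percent growth, reads 100 for growth as untreated, 0 for no net growth and -100 for all cells dead.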 Unmarked numbers belong to inactive results. The source made the active and inactive calls. The calls were made as follows: active = growth percent below 10; inactive = the rest.
# How the values were obtained:
# Experiment in all cases: NCI-60 one-dose screen, 48 h (100 = growth as untreated, 0 = no growth, -100 = all killed)
# Conditions in all cases: 10 µM unless noted
# HCT-15 colon = tested on: HCT-15 colon
# HT29 colon = tested on: HT29 colon
# SNB-75 CNS = tested on: SNB-75 CNS
# SNB-19 CNS = tested on: SNB-19 CNS
# U251 CNS = tested on: U251 CNS
# PC-3 prostate = tested on: PC-3 prostate
# SK-MEL-5 melanoma = tested on: SK-MEL-5 melanoma
# UACC-62 melanoma = tested on: UACC-62 melanoma
# LOX IMVI melanoma = tested on: LOX IMVI melanoma
# SK-MEL-28 melanoma = tested on: SK-MEL-28 melanoma
# SK-MEL-2 melanoma = tested on: SK-MEL-2 melanoma
# EKVX NSCLC = tested on: EKVX NSCLC
# SN12C renal = tested on: SN12C renal
# UO-31 renal = tested on: UO-31 renal
# TK-10 renal = tested on: TK-10 renal
# ACHN renal = tested on: ACHN renal
# CAKI-1 renal = tested on: CAKI-1 renal
# A498 renal = tested on: A498 renal
# CCRF-CEM leukemia = tested on: CCRF-CEM leukemia
# MOLT-4 leukemia = tested on: MOLT-4 leukemia
Structure (SMILES),growth (HCT-15 colon),growth (HT29 colon),growth (SNB-75 CNS),growth (SNB-19 CNS),growth (U251 CNS),growth (PC-3 prostate),growth (SK-MEL-5 melanoma),growth (UACC-62 melanoma),growth (LOX IMVI melanoma),growth (SK-MEL-28 melanoma),growth (SK-MEL-2 melanoma),growth (EKVX NSCLC),growth (SN12C renal),growth (UO-31 renal),growth (TK-10 renal),growth (ACHN renal),growth (CAKI-1 renal),growth (A498 renal),growth (CCRF-CEM leukemia),growth (MOLT-4 leukemia)
OCc1cc(CN2CCCCC2)c(O)c2ncccc12,20%,41.6%,81.1%,57.3%,40.5%,46.9%,74.2%,55.3%,37.3%,60.7%,81.3%,65.5%,59.9%,17.7%,31%,20.7%,13%,91.8%,29.5%,36%
COc1ccc(Oc2nc(Nc3ccc(N4CCOCC4)cc3)ncc2NC(=O)c2cc(OC)cc(OC)c2)cc1,67.7%,72%,79.1%,87.4%,82.7%,67.5%,77.2%,87.8%,84.7%,100%,95.4%,94.8%,89%,55.5%,103%,86.1%,100%,8.34% (active),70%,53.3%
O=C(O)c1ccccc1Cc1ccc(F)c2ccccc12,108% and 99.4%,116% and 107%,93.6% and 77.4%,101% and 104%,115% and 104%,120% and 90.7%,96.2% and 102%,101% and 106%,100% and 98.9%,105%,101% and 119%,107%,107% and 97.9%,77.7% and 89.1%,107% and 109%,99.3% and 102%,94.9% and 100%,99.3% and 97.4%,98.8% and 96.3%,93.7% and 107%
COc1ccc(-c2cc3cnc4ccccc4c3oc2=O)cc1,92.3%,96.8%,104%,99%,94%,92.5%,104%,96.5%,97.6%,100%,120%,101%,100%,88.7%,99.2%,106%,89.7%,93.1%,89%,104%
COc1ccc(C(CC(=O)c2ccc3c(c2)OCO3)C(=O)O)cc1OC (stereo not given),122% and 109%,103% and 96.3%,110% and 88.3%,110% and 97.6%,102%,87.4% and 105%,108% and 102%,111% and 112%,95.6% and 98.4%,122% and 106%,114% and 87.8%,99.9%,98% and 102%,113% and 83.3%,109% and 108%,118% and 98.7%,91.4% and 95.3%,104% and 106%,96% and 97.5%,108% and 96.1%
COc1cc(CO)cc2cc3ccccc3nc12,106%,103%,74.7%,97.1%,99.2%,104%,105%,98.7%,100%,113%,111%,102%,101%,81.7%,118%,105%,93.6%,-22.1% (active),99.1%,99.4%
Nc1ccc(/C=N/Nc2ccnc3c(N)cccc23)c2cccnc12,-49.7% (active),-22.5% (active),-99.7% (active),21.8%,-63.4% (active),15.8%,83.1%,89.5%,-90.9% (active),105%,87.9%,32.2%,71.1%,-58.8% (active),-43.1% (active),-87.7% (active),31.9%,77%,-25.6% (active),-37.5% (active)
COc1cc(NC2CCCCC2O)c2nc(-c3ccc(Cl)cc3)ccc2c1 (stereo not given),49.6% and 62.8%,54.2% and 67.9%,82% and 103%,83.4% and 93.6%,56.8% and 68.8%,70.1%,96.6% and 98.1%,83.7% and 94.7%,41.4% and 77%,94.2% and 96.7%,91.5% and 80.4%,78.3% and 94.4%,80.1% and 103%,71.1% and 86.8%,82.2% and 125%,84.4% and 87.5%,46.9% and 61.3%,101%,53.7% and 40.2%,33.4%
Cc1nonc1-c1ccc2c(c1)OCO2,97.5% and 107%,102% and 107%,96.3% and 96.6%,112% and 95.7%,93.7% and 108%,96%,99.3% and 101%,110% and 97.7%,94.5% and 98.4%,118% and 169%,113% and 100%,90% and 104%,109% and 103%,95.2% and 96.6%,105% and 121%,109% and 107%,82.2% and 103%,166%,86.9% and 94.1%,94.8%
Cc1ccc(-c2nc3nc(-c4ccccc4)nc(N4CCCNCC4)c3o2)cc1,-81.5% (active),-86.1% (active),-59.8% (active),25.9%,-84.9% (active),-88.9% (active),-57.3% (active),-81.4% (active),-89.8% (active),-89.3% (active),-2.85% (active),39%,-87.9% (active),-98.1% (active),-60% (active),-98.9% (active),-9.04% (active),98.4%,-75.8% (active),-68.1% (active)
CN(Cc1ccccc1)c1nc(Cl)c(C2CC(c3ccc4c(c3)OCO4)=NN2c2cc(Cl)cc(Cl)c2)s1 (stereo not given),98.7%,97.8%,78.5%,106%,98.1%,93.5%,97.4%,96.6%,96.6%,99%,101%,95.1%,99.1%,87.5%,119%,97%,84.3%,115%,97.1%,107%
CCCCn1c(C(=O)c2c[nH]c3ccccc23)n[nH]c1=S,99%,99.8%,81.2%,100%,100%,93.8%,99.9%,81.7%,96.4%,117%,91.9%,90.3%,90%,90.1%,132%,102%,79.3%,92.1%,91.3%,103%
